Sampled rows, rich in hits. Any-hit rate of the full collection: about 9.3%.
Rab9 prom act: qHTS Assay for Rab9 Promoter Activators; AID 485297, 2010; 2.8% of 320,000 active; Potency, µM (series often up to 9.22 µM), for the others: top-dose activation, negative = inhibition, usual class: activators; Huh7 Rab9 promoter-luciferase reporter, luminescence, 24 h; further: % of control where 0% means no effect; nearly all actives have a fitted effect of over 60% in size
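Huh7 reporter line, Rab9 promoter upstream of luciferase. Compound exposure 24 h at 37 °C in reduced-serum medium with 10% FBS. Read-out: luminescence.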
ELG1 DNA repair: qHTS screen for small molecules that inhibit ELG1-dependent DNA repair in human embryonic kidney (HEK293T) cells expressing luciferase-tagged ELG1; HEK293T ELG1-luciferase reporter, luminescence, 16 h; DNA damage induced by 5-fluorouridine; Potency, µM (highest dose often 46.1 µM), without a hit: at the top dose activity change, negative = inhibition, hits mostly inhibitors; 2.3% of 330,000 active; further: on the % scale 0 is the no-effect control and ±100 the full control effect; nearly all actives have a fitted effect of over 55% in size
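HEK293T cells expressing luciferase-tagged ELG1 (2,000/well) received 5-Fluorouridine plus compound or DMSO for 16 hr at 37 °C. Luciferase was read by ONE-Glo luminescence after 30 min at room temperature.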
NPC1 prom act: qHTS Assay for NPC1 Promoter Activators | 2.4% of 320,000 active | Huh7 NPC1 promoter luciferase reporter, 24 h | Potency, µM (titrated, usually from 9.22 µM), inactives show top-dose activation, actives largely listed as activators; further: % of control where 0% means no effect; nearly all actives have a fitted effect of over 60% in size
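Luminescence read-out of NPC1 promoter-driven luciferase in stably transfected Huh7 cells; compounds delivered in DMSO and left 24 h at 37C, 5% CO2, qHTS titration format.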
ELG1 genotox: qHTS screen for small molecules that induce genotoxicity in human embryonic kidney (HEK293T) cells expressing luciferase-tagged ELG1; HEK293T ELG1-luciferase reporter, luminescence, 16 h; Potency, µM (series often up to 46 µM), for inactives: top-dose activity change, positive = activation, usual class: activators; 1.3% of 330,000 active; AID 504466, 2011; further: % of control where 0% means no effect; nearly all actives have a fitted effect of over 60% in size
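Quantitative HTS format in 1536-well plates. HEK293T ELG1-luciferase reporter cells receive test compound and are incubated 16 hr at 37 °C, 5% CO2; ONE-Glo added, 30 min room temperature, then luminescence read.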
FLuc modulator: qHTS profiling assay for firefly luciferase inhibitor/activator using purifed enzyme and Km concentrations of substrates (counterscreen for miR-21 project) | Luciferin 4-monooxygenase (Photinus pyralis), P08659 | purified FLuc, Km substrates, luminescence inhibition | Potency, µM (doses to about 57.5 µM), for inactives: at the highest dose activity change, negative = inhibition, most hits filed as inhibitors | 6.9% of 360,000 active;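 further: plate controls were vehicle for no effect and reference inhibitor for full effect; nearly all actives have a fitted effect of over 55% in size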
Target sequence (P08659 whole entry, looked up): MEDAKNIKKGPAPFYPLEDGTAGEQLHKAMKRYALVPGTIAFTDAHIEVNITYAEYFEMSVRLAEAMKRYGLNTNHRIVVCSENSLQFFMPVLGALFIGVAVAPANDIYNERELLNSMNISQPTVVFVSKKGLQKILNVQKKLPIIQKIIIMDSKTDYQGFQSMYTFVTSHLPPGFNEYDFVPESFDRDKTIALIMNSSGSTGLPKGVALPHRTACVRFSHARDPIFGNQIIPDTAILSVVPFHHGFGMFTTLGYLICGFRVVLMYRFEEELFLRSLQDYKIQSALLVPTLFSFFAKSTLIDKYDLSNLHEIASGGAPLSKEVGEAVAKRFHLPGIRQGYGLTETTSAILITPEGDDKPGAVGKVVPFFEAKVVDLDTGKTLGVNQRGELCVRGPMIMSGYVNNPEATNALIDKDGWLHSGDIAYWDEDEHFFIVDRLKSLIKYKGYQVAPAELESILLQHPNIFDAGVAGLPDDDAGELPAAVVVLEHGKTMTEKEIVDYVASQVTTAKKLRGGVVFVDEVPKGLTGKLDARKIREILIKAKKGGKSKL
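Purified P. pyralis luciferase, 10 nM final, with Km-level 10 uM D-luciferin and 10 uM ATP in 50 mM Tris acetate pH 7.5, 10 mM Mg acetate, 0.01% Tween-20, 0.05% BSA; 6-point qHTS titration about 60 µM downward; luminescence read.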
SMN2 splice enh: qHTS Assay for Enhancers of SMN2 Splice Variant Expression; HEK293 SMN2-luciferase splicing reporter, luminescence, 30-36 h; Potency, µM (highest dose often 46.1 µM), inactives show top-dose activity change, positive = activation, most hits filed as activators; 2.8% of 210,000 active; AID 1458, 2008; further: % of control where 0% means no effect; nearly all actives have a fitted effect of over 55% in size
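qHTS luciferase splicing reporter: luminescence rises when SMN2 exon 7 is included in transfected HEK293 cells. Compound exposure lasted 30-36 h at 37C, with 4.5 mM final sodium butyrate as control, followed by a ONE-Glo read.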
An asterisk follows results filed as active; ? = inconclusive; nt = no result shown; [ ] = dose if it differs, or a comment. The call rests on the fitted dose curve; in most records, active means well fitted curve in the direction sought with a large enough effect; inconclusive means small, poorly fitted or top-dose-only effect, or another doubt; inactive means no such curve, though single readings can be large; an effect the other way counts as inactive or inconclusive. Potency means the concentration at half of the fitted maximal effect.

SMILES	Rab9 prom act	ELG1 DNA repair	NPC1 prom act	ELG1 genotox	FLuc modulator	SMN2 splice enh
COC(=O)c1sc(-c2ccccc2)cc1NC(=O)Nc1ccc(F)cc1	nt	nt	nt	nt	-16%	-8%
Nn1c(SCC(=O)NCc2ccc3c(c2)OCO3)nnc1C(F)(F)F	nt	14%	nt	0%	nt	nt
O=C(CCCCCn1c(=O)[nH]c2ccccc2c1=O)N1CCN(Cc2ccc3c(c2)OCO3)CC1	-10%	18µM*	0%	-17%	0%	-19%
CCN(CC)c1ccc(NC(=O)Nc2ccccc2C(F)(F)F)cc1	3.2µM*	?	?	0%	-19%	7%
O=C(Cc1cccc2ccccc12)N/N=C1\CCCc2ccccc21	-2%	?	-1%	-2%	8%	-45%
CC(=O)Nc1cccc(NC(=O)Cc2cccs2)c1	1%	-9%	0%	-2%	0%	nt
COc1ccc2c(c1)c(CC(=O)Nc1cc(C)c(OC)c(C)c1)c(C)n2C(=O)c1ccc(Cl)cc1	nt	nt	nt	nt	-13%	-3%
c1ccc2c(c1)NC1(CCCC1)n1c-2nc2ccccc21	2%	?	29%	2%	19µM*	11%
O=C(CSc1nnc(-c2ccccc2)o1)N1CCCCC1	2.5µM*	?	2.8µM*	?	15µM*	nt
O=C(O)c1cc(-c2ccc(Br)s2)nc2ccccc12	26%	?	18%	9%	8.5µM*	nt
CC(=NC1CCCCC1)C1=C(O)c2ccccc2C1=O	2.8µM*	?	2.8µM*	?	3.4µM*	16µM*
COc1ccc(CCNC(=O)c2ccc3c(c2)ncn3-c2ccc(C(C)C)cc2)cc1OC	nt	nt	nt	nt	-3%	nt
CSC(=NCc1ccco1)NC#N	-2%	2%	0%	0%	-2%	nt
O=C(N/N=C/c1ccc(-c2ccc(Cl)c(C(=O)O)c2)o1)c1cc2c(ccc3ccccc32)o1	1%	5%	13%	5%	21µM*	nt
CCN(CC(=O)Nc1ccc(NC(C)=O)cc1)C(=O)c1cc(CN2C(=O)c3ccccc3C2=O)ccc1OC	-1%	?	0%	0%	0%	nt
CN(C)c1cccc(C(=O)N(C)C2CCCN(Cc3ccccc3F)C2)c1 (configuration not stated)	2%	14%	0%	1%	2%	nt
CC(=O)Nc1cccc(N/C=C(\C=O)c2nc3ccccc3o2)c1	19%	?	15%	11%	19µM*	?
O=C(Cn1c(=O)n(Cc2ccccc2)c(=O)c2sc3ccccc3c21)Nc1ccc(F)cc1	nt	nt	nt	nt	-3%	0%
Cc1ccc(S(=O)(=O)N[C@H](CN)C(=O)O)cc1	nt	nt	nt	nt	nt	-2%[9.22 µM]
O=C(O)c1ccc(/C=N/Nc2ccc(F)cc2F)cc1	0.11µM*	?	0.32µM*	?	0.54µM*	1.8µM*
Cc1cccc(OCc2nnc(SCC(=O)N(c3ccccc3)C3CCS(=O)(=O)C3)o2)c1 (configuration not stated)	-1%	-29%	-6%	-4%	nt	nt
Cc1cc(C)n2c(nc3ccccc32)c1C(=O)NCc1ccccc1	7%	24%	1%	-1%	-9%	-2%
CC(C)CC(C(=O)NCc1ccc(F)cc1)N1Cc2ccccc2C1=O (configuration not stated)	nt	nt	nt	nt	-2%	nt
Cc1ccc(N/C(N)=N/c2nc(C)cc(N3CCCCC3)n2)c(C)c1	-39%	16µM*	-45%	-24%	-2%	-60%
Cc1ccc(C(=O)/C=C/Nc2cccc(O)c2)cc1	?	?	28%	4.1µM*	0.38µM*	25µM*
SMILES	Rab9 prom act	ELG1 DNA repair	NPC1 prom act	ELG1 genotox	FLuc modulator	SMN2 splice enh
O=C(CCc1nc2ccccc2s1)Nc1ccccc1	2%	15%	1%	0%	?	-1%
Cn1nnnc1SCc1cccc(CSc2nnnn2C)n1	5%	2%	1%	?	7%	14%
COc1ccc(C(=O)N/C(=C\c2cn(C)c3ccccc23)C(=O)N2CCOCC2)cc1	-3%	9%	-11%	1%	-2%	nt
N/C(=N\OC(=O)c1ccc(=O)n(Cc2ccc(Cl)cc2)c1)c1ccccn1	-1%	13%	-9%	0%	-12%	-12%
C[C@@H]1COC(=O)[C@@H](Cc2ccc(F)cc2)C/C=C\C[C@@H](CC(=O)NCCO)C(=O)N1	nt	13%	nt	-1%	nt	nt
COc1ccc(OC2CCN(C(=O)Nc3ccc(C)cc3)CC2)cc1	4%	-10%	13%	-1%	?	nt
CSc1ccccc1NC(=O)Nc1ccc(F)c(Cl)c1	15%	?	16%	2%	12µM*	6%
COc1ccc(CC(=O)N/N=C(\C)CC(=O)NCc2ccco2)cc1OC	-4%	0%	-6%	0%	0%	nt
CCN1CCN(C(=O)c2ccc(CSc3ccc(C)cc3)cc2)CC1	-6%	-2%	1%	-8%	-11%	-43%
CCOC(=O)N1CCN(C(=O)c2cc(COc3c(F)cccc3F)on2)CC1	3.2µM*	?	2.2µM*	15µM*	8.5µM*	nt
CCc1c(C(=O)NNC(=S)NC2CCCCC2)csc1C	22%	1%	17%	-3%	-2%	1.6µM*
CCCOc1c(Cl)cc(C(=O)NC)cc1OC	-4%	13%	-3%	6%	0%	6%
CCOC(=O)c1ccc(NC(=O)COc2ccccc2CNCCc2ccccc2)cc1	1%	26µM*	-2%	-2%	-1%	-27%
Cc1cc(C)n(-c2cc(N3CCN(C(=O)c4ccc(C(C)(C)C)cc4)CC3)ccc2[N+](=O)[O-])n1	0%	?	-3%	-6%	?	-64%
O=C(Cn1ccc(C(F)(F)F)n1)N/N=C/c1ccc(N2CCOCC2)cc1	14%	?	-2%	2%	-17%	0%
CC(C)(C)c1ccc(C(=O)N/C(=C\c2cccs2)C(=O)N2CCOCC2)cc1	2%	-2%	2%	0%	-6%	nt
COc1ccc(OC)c(CCNC(=O)CS(=O)(=O)Cc2nc(-c3ccccc3Cl)oc2C)c1	-2%	21µM*	-3%	-7%	3%	nt
CC(=O)c1cccc(NC(=O)c2sc(-n3nc(C)c(CCC(C)C)c3C)nc2C)c1	nt	nt	nt	nt	-6%	nt
